Bioassay records (PubChem BioAssay)
Hits are enriched below; roughly 2.1% of the tested compounds scored in any of these assays.
FUS yeast rescue – FUS proteinopathy suppression in yeast. S. cerevisiae FUS-expressing, growth rescue, OD600, 24 h. Potency, µM (doses to about 76.6 µM), most hits filed as activators. 390,000 compounds, 0.24% hits. AID 1347120;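 further: plate controls were DMSO vehicle for no effect and reference control for full effect; nearly all actives have a fitted effect of over 55% in size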
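Yeast expressing FUS under galactose induction, OD 0.005 in 2% galactose medium; compounds in a dilution series, 24 h at 30C. Growth rescue by absorbance at 600 nm; CP55940 positive control, DMSO negative.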
TDP-43 yeast inh – rescues yeast growth from TDP-43 toxicity; AID 652104; TDP-43 expressing yeast growth rescue, BacTiter-Glo, 24 h; 410,000 compounds, 1.8% hits; Potency, µM (series often up to 46.1 µM), without a hit: top-dose growth rescue (activation), most hits filed as activators; further: % of control where 0% means no effect; nearly all actives have a fitted effect of over 50% in size
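In this qHTS, compounds that restore growth of yeast expressing TDP-43 appear as activators. Cells (OD600=0.02, galactose medium, raffinose-pregrown) are incubated with compound 24 hr at 30 deg C and growth is quantified by BacTiter-Glo.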
Abeta yeast res – A-beta toxicity reversal in yeast; yeast expressing A-beta42, growth rescue, OD600, 48 h; response scale: 0% DMSO, 100% iron-clioquinol control; Potency, µM (titrated, usually from 46.1 µM), hits mostly activators; 410,000 compounds, 0.063% hits; AID 1347071; further: nearly all actives have a fitted effect of over 55% in size
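Yeast growth medium received pinned compounds, then yeast cells expressing toxic A-beta were added; plates incubated at 30 C for 48 hr. Growth read as absorbance at 600 nm, normalized to DMSO and equimolar FeCl3 plus clioquinol controls.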
aSyn yeast inh – inhibitors of alpha-synuclein toxicity in yeast. Yeast expressing alpha-synuclein, growth rescue, BacTiter-Glo, 24 h. Potency, µM (series often up to 46.1 µM), inactives show at the highest dose growth rescue (activation), usual class: activators. 370,000 compounds, 0.14% hits. AID 652106; further: % of control where 0% means no effect; nearly all actives have a fitted effect of over 65% in size
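Galactose-induced alpha-syn yeast (OD600=0.02, raffinose-pregrown) + pinned cpd, 24 hr, 30 deg C; growth by BacTiter-Glo luminescence. Growth restoration scores as activation.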
The depositor's hits bear a star; i = inactive; ? = inconclusive; nt = no result shown; [ ] = remark or other dose. The call rests on the fitted dose curve; in most records, active means well fitted curve in the direction sought with a large enough effect; inconclusive means small, poorly fitted or top-dose-only effect, or another doubt; inactive means no such curve, though single readings can be large; an effect the other way counts as inactive or inconclusive. Potency means the concentration at half of the fitted maximal effect.

SMILES	FUS yeast rescue	TDP-43 yeast inh	Abeta yeast res	aSyn yeast inh
Cc1nc(CNS(=O)(=O)c2ccc3ccccc3c2)cs1	i	14.1µM*	i	-3.9%
COc1ccc(N2C(=O)N3[C@H](c4ccc(Cl)cc4)[C@@H]4C(=O)N(C5CCCCC5)C(=O)[C@@H]4[C@]3(C)C2=O)cc1	28.2µM*	10.5%	i	-1.3%
CN1CCN(S(=O)(=O)c2cccc(C(=O)N(Cc3nnc(-c4ccc(Cl)cc4)o3)C3CC3)c2)CC1	i	-20.7%	i	-1.1%
COc1ccc(-c2nc3cnccn3c2Nc2ccc3c(c2)OCO3)cc1	28.2µM*	23.8%	i	6.1%
COc1ccc(-c2cc(NC=O)c3ncc(-c4ccc(OC)c(OC)c4)n3c2)c(OC)c1	?	27.0%	i	-18.4%
CCC(C(=O)Nc1cc(OC)cc(OC)c1)n1nc(-c2ccc(C)c(C)c2)ccc1=O (stereo unspecified)	?	28.2µM*	?	nt
C=CCC[C@H](Cc1ccc(F)cc1)C(=O)OC[C@H](Cc1c[nH]c2ccccc12)NC(=O)[C@@H](CC=C)CC(=O)N(CCO)Cc1ccccc1	15.8µM*	12.9%	i	1.8%
COC(=O)c1ccc2nc(-c3ccc(OC)c(OC)c3)c(Cc3ccc(C)cc3)n2c1	i	22.4µM*	i	6.4%
O=C(Nc1cccc(-c2cn3ccccc3n2)c1)c1ccccc1	i	2.6%[9.22 µM]	i	-26.3%
CCCN1C(=O)/C(=C/c2ccc(N3CCCC3)c(C)c2)NC1=S	i	3.16µM*	i	-16.1%
COc1ccc(Sc2nc(-c3ccccn3)ncc2OC)cc1	i	2.2%	?	12.7%
Cc1ccc(-n2ccnc(NCc3ccccc3)c2=O)cc1C	i	31.6µM*	i	nt
CC(C)CC(=O)Nc1sc2c(c1C(=O)O)CCCCC2	i	11.2µM*	i	-8.1%
CCCn1nnnc1SCC(=O)Nc1nnc(CC)s1	i	-1.2%	i	-3.2%
Cc1oc(-c2ccc(C(=O)N(C)Cc3ccccc3)cc2)nc1CN1CCc2ccccc21	20µM*	26.0%	i	-0.8%
Cc1ccc(C(=O)NNC(=S)NC(=O)COc2ccccc2)cc1	i	14.3%	?	?
Cc1ccc(NC(=S)NCc2ccc3c(c2)OCO3)cc1	i	22.4µM*	i	-3.0%
CCCC(=O)c1ccc(N2CCN(C(=O)c3ccccc3Br)CC2)c(F)c1	i	22.4µM*	i	-0.3%
O=C(COc1cccnc1[N+](=O)[O-])Nc1ccccc1Sc1ccccc1	nt	14.1µM*	i	25.6%
Nc1cc(N)nc(SCC(=O)N2CCCCC2)n1	i	-19.2%	i	4.5%
CC1(C(=O)NC2CCN(Cc3ccccc3)CC2)CCN1CCc1ccccc1 (stereo unspecified)	i	10.0%	i	5.3%
CCOCCCN1C(=O)c2ccccc2CC1(C)C(=O)NC1CCCCC1 (stereo unspecified)	i	3.3%	i	nt
CC(C)(C)OC(=O)N1CCC(c2c(C(=O)N3CCN(C(=O)c4ccco4)CC3)cnn2-c2cccc(F)c2)CC1	i	-21.2%	i	nt
Cc1nn(C)cc1CN1CCCC(C(=O)c2ccc(-c3ccccc3)c(F)c2)C1 (stereo unspecified)	i	-26.4%	i	1.9%
C[C@H]1CCC[C@]2(O[C@@H](CCO)C[C@H](O)[C@H]2O)O1	i	-0.9%	i	-1.9%
SMILES	FUS yeast rescue	TDP-43 yeast inh	Abeta yeast res	aSyn yeast inh
COc1cc(OC)cc(C(=O)NC(=S)NNC(=O)c2cnccn2)c1	i	?	i	3.55µM*
CC(C)C[C@@H]1Cc2[nH][nH]c(=O)c2[C@H](c2ccc(Cl)cc2)O1	i	?	i	21.5%
O=C(Cn1nnc(-c2ccccc2Cl)n1)N1CCCCC1	i	-13.8%[1.82 µM]	i	8.9%
Fc1ccc(Br)cc1C1C=C(c2cccnc2)Nc2ncnn21 (stereo unspecified)	i	25.1µM*	i	1.3%
COc1ccc(-c2ccc(C(=O)NCC(C)C)c3occc23)c(C)c1	i	25.1µM*	i	1.8%
CC(O)(c1ccccc1)c1nc(-c2cccc(F)c2)cs1 (stereo unspecified)	i	0.0%	i	18.7%
CCSc1nc(-c2ccc(OC)cc2)ccc1C#N	i	15.8µM*	i	1.5%
CC(C)(C)c1ccc(C2=CC(c3ccccc3F)n3ncnc3N2)cc1 (stereo unspecified)	?	-2.6%	i	1.1%
Cc1nn2c(COc3ccc(NC(=O)C(C)C)cc3)nnc2c2ccccc12	i	14.9%	i	-4.0%
